{"source": "PubChem BioAssay AID1159580", "about": "(chemical genetic matrix, 2015)", "experiment": "chemical genetic growth profiling, strain panel (AID 1159580);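 note: tested at 20 µM; growth read once vehicle control cultures reached saturation at 30 °C; 1 = growth at the plate median or of vehicle wells; lower values mean less growth of the strain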", "conditions": "S. cerevisiae deletion strains, growth OD", "note": "Values joined by “and” are separate entries in the source; they are usually repeats but may differ in a detail not shown here. Identical values can stand only once. About 2,000 (36%) of roughly 5,500 compounds were called active. Another 18% or so got no clear call; they are omitted. The list shows a part of the results. A number with no mark means an inactive call. Cut-off read from the data, not from the text of the source: active = normalized growth mostly below about 0.91 (no sharp cut-off); inconclusive = no clear call, values can overlap the other calls; inactive = mostly above about 0.92.", "data": [{"molecule": "C=CCc1ccc2c(c1)OCO2", "values": [{"measurement": "normalized growth", "setting": "locus YAL013W, strain DEP1, hits give low values", "value": "0.863 (active)"}, {"measurement": "normalized growth", "setting": "locus YAL021C, strain ccr4, hits give low values", "value": 1.02}, {"measurement": "normalized growth", "setting": "locus YAL026C, strain drs2, hits give low values", "value": 1.04}, {"measurement": "normalized growth", "setting": "locus YAL030W, strain snc1, hits give low values", "value": 1.01}, {"measurement": "normalized growth", "setting": "locus YBL061C, strain skt5, hits give low values", "value": 1.02}, {"measurement": "normalized growth", "setting": "locus YBR009C, strain hhf1, hits give low values", "value": 1.05}, {"measurement": "normalized growth", "setting": "locus YBR021W, strain FUR4, hits give low values", "value": 1.03}, {"measurement": "normalized growth", "setting": "locus YBR023C, strain chs3, hits give low values", "value": 1.03}, {"measurement": "normalized growth", "setting": "locus YBR171W, strain sec66, hits give low values", "value": 1.02}, {"measurement": "normalized growth", "setting": "locus YBR229C, strain ROT2, hits give low values", "value": 1.02}, {"measurement": "normalized growth", "setting": "locus YBR231C, strain swc5, hits give low values", "value": 1.01}, {"measurement": "normalized growth", "setting": "locus YBR279W, strain paf1, hits give low values", "value": 1.03}, {"measurement": "normalized growth", "setting": "locus YCL011C, strain gbp2, hits give low values", "value": 1.03}, {"measurement": "normalized growth", "setting": "locus YCL016C, strain dcc1, hits give low values", "value": 1.05}, {"measurement": "normalized growth", "setting": "locus YCL029C, strain bik1, hits give low values", "value": 0.99}, {"measurement": "normalized growth", "setting": "locus YCL061C, strain MRC1, hits give low values", "value": 1.06}, {"measurement": "normalized growth", "setting": "locus YCL069W, strain vba3, hits give low values", "value": 1.01}, {"measurement": "normalized growth", "setting": "locus YCR088W, strain abp1, hits give low values", "value": 1.02}, {"measurement": "normalized growth", "setting": "locus YDL005C, strain med2, hits give low values", "value": 1.02}, {"measurement": "normalized growth", "setting": "locus YDL035C, strain GPR1, hits give low values", "value": 1.03}, {"measurement": "normalized growth", "setting": "locus YDL040C, strain nat1, hits give low values", "value": 1.01}, {"measurement": "normalized growth", "setting": "locus YDL074C, strain BRE1, hits give low values", "value": 1.02}, {"measurement": "normalized growth", "setting": "locus YDL101C, strain DUN1, hits give low values", "value": 0.999}, {"measurement": "normalized growth", "setting": "locus YDL185W, strain tfp1, hits give low values", "value": 1.01}, {"measurement": "normalized growth", "setting": "locus YDL192W, strain arf1, hits give low values", "value": 0.99}, {"measurement": "normalized growth", "setting": "locus YDR001C, strain nth1, hits give low values", "value": 1.02}, {"measurement": "normalized growth", "setting": "locus YDR069C, strain doa4, hits give low values", "value": 1.03}, {"measurement": "normalized growth", "setting": "locus YDR101C, strain arx1, hits give low values", "value": 0.985}, {"measurement": "normalized growth", "setting": "locus YDR137W, strain rgp1, hits give low values", "value": 1.05}, {"measurement": "normalized growth", "setting": "locus YDR159W, strain sac3, hits give low values", "value": 0.976}, {"measurement": "normalized growth", "setting": "locus YDR162C, strain NBP2, hits give low values", "value": 1.01}, {"measurement": "normalized growth", "setting": "locus YDR195W, strain ref2", "value": 0.982}, {"measurement": "normalized growth", "setting": "locus YDR297W, strain sur2, hits give low values", "value": 1.01}, {"measurement": "normalized growth", "setting": "locus YDR318W, strain mcm21, hits give low values", "value": 0.996}, {"measurement": "normalized growth", "setting": "locus YDR334W, strain swr1, hits give low values", "value": 1.03}, {"measurement": "normalized growth", "setting": "locus YDR335W, strain msn5, hits give low values", "value": 1.02}, {"measurement": "normalized growth", "setting": "locus YDR388W, hits give low values", "value": 0.987}, {"measurement": "normalized growth", "setting": "locus YDR392W, strain spt3, hits give low values", "value": 0.965}, {"measurement": "normalized growth", "setting": "locus YDR502C, strain sam2, hits give low values", "value": 0.992}, {"measurement": "normalized growth", "setting": "locus YEL003W, strain gim4, hits give low values", "value": 1.02}, {"measurement": "normalized growth", "setting": "locus YEL037C, strain rad23, hits give low values", "value": 1.02}, {"measurement": "normalized growth", "setting": "locus YEL061C, strain CIN8 (second series), hits give low values", "value": 1.02}, {"measurement": "normalized growth", "setting": "locus YEL061C, strain CIN8, hits give low values", "value": 1}, {"measurement": "normalized growth", "setting": "locus YER015W, strain faa2, hits give low values", "value": 1.01}, {"measurement": "normalized growth", "setting": "locus YER016W, strain bim1, hits give low values", "value": 1}, {"measurement": "normalized growth", "setting": "locus YER110C, hits give low values", "value": 0.982}, {"measurement": "normalized growth", "setting": "locus YER111C, strain swi4, hits give low values", "value": 1.02}, {"measurement": "normalized growth", "setting": "locus YER155C, strain BEM2 (second series), hits give low values", "value": 0.956}, {"measurement": "normalized growth", "setting": "locus YER155C, strain BEM2, hits give low values", "value": 0.999}, {"measurement": "normalized growth", "setting": "locus YER167W, strain BCK2, hits give low values", "value": 1.02}, {"measurement": "normalized growth", "setting": "locus YFR010W, strain ubp6, hits give low values", "value": 1.05}, {"measurement": "normalized growth", "setting": "locus YGL078C, strain dbp3, hits give low values", "value": 0.993}, {"measurement": "normalized growth", "setting": "locus YGL086W, strain mad1, hits give low values", "value": 0.988}, {"measurement": "normalized growth", "setting": "locus YGL167C, strain pmr1, hits give low values", "value": 1.02}, {"measurement": "normalized growth", "setting": "locus YGL173C, strain kem1, hits give low values", "value": 1.02}, {"measurement": "normalized growth", "setting": "locus YGL227W, strain vid30, hits give low values", "value": 1.01}, {"measurement": "normalized growth", "setting": "locus YGL240W, strain doc1, hits give low values", "value": 0.972}, {"measurement": "normalized growth", "setting": "locus YGL248W, strain PDE1, hits give low values", "value": 1.01}, {"measurement": "normalized growth", "setting": "locus YGL253W, strain hxk2, hits give low values", "value": 1.04}, {"measurement": "normalized growth", "setting": "locus YGR135W, strain pre9, hits give low values", "value": 1.01}, {"measurement": "normalized growth", "setting": "locus YGR229C, strain SMI1, hits give low values", "value": 1.03}, {"measurement": "normalized growth", "setting": "locus YGR252W, strain gcn5, hits give low values", "value": 1.06}, {"measurement": "normalized growth", "setting": "locus YHR013C, strain ard1, hits give low values", "value": 1.06}, {"measurement": "normalized growth", "setting": "locus YHR027C, strain rpn1, hits give low values", "value": 1.02}, {"measurement": "normalized growth", "setting": "locus YHR030C, strain SLT2, hits give low values", "value": "1 and 0.954"}, {"measurement": "normalized growth", "setting": "locus YHR079C, strain IRE1 (second series), hits give low values", "value": 0.989}, {"measurement": "normalized growth", "setting": "locus YHR079C, strain IRE1, hits give low values", "value": 0.965}, {"measurement": "normalized growth", "setting": "locus YHR094C, strain hxt1, hits give low values", "value": 0.981}, {"measurement": "normalized growth", "setting": "locus YHR129C, strain ARP1, hits give low values", "value": 1}, {"measurement": "normalized growth", "setting": "locus YHR142W, strain chs7, hits give low values", "value": 1.07}, {"measurement": "normalized growth", "setting": "locus YHR200W, strain rpn10, hits give low values", "value": 0.99}, {"measurement": "normalized growth", "setting": "locus YIL066C, strain RNR3, hits give low values", "value": 1.02}, {"measurement": "normalized growth", "setting": "locus YIL073C, strain SPO22, hits give low values", "value": 1.01}, {"measurement": "normalized growth", "setting": "locus YIL125W, strain kgd1, hits give low values", "value": 0.988}, {"measurement": "normalized growth", "setting": "locus YIR030C, strain dcg1, hits give low values", "value": 0.988}, {"measurement": "normalized growth", "setting": "locus YJL092W, strain hpr5, hits give low values", "value": 1.03}, {"measurement": "normalized growth", "setting": "locus YJL095W, strain BCK1 (second series), hits give low values", "value": 1.03}, {"measurement": "normalized growth", "setting": "locus YJL095W, strain BCK1, hits give low values", "value": 1.01}, {"measurement": "normalized growth", "setting": "locus YJL115W, strain asf1, hits give low values", "value": 1.02}, {"measurement": "normalized growth", "setting": "locus YJL129C, strain trk1, hits give low values", "value": 1.01}, {"measurement": "normalized growth", "setting": "locus YJL134W, strain LCB3, hits give low values", "value": 1}, {"measurement": "normalized growth", "setting": "locus YJL154C, strain vps35, hits give low values", "value": 1.01}, {"measurement": "normalized growth", "setting": "locus YJL164C, strain tpk1, hits give low values", "value": 1.04}, {"measurement": "normalized growth", "setting": "locus YJL166W, strain qcr8, hits give low values", "value": 1.04}, {"measurement": "normalized growth", "setting": "locus YJL168C, strain set2, hits give low values", "value": 0.987}, {"measurement": "normalized growth", "setting": "locus YJL187C, strain SWE1 (second series), hits give low values", "value": 1.01}, {"measurement": "normalized growth", "setting": "locus YJL187C, strain SWE1, hits give low values", "value": 1.03}]}]}
